For 89 compounds, inhibition results are on record in PubChem BioAssay AID1117264 (The Scripps Research Institute Molecular Screening Center, 2014).

In general, inhibition refers to the drop in the measured response relative to a control, in per cent.

The campaign covered roughly 89,000 compounds. About 440 (0.49%) were called active. The full list was thinned out, with actives kept by preference. Values without a mark were called inactive.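 The calls were made as follows: active = inhibition above the mean inhibition across all screened compounds plus 3 SD (cut at about 11% in these data); inactive = the rest.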

The target of this test is RNA-editing ligase 1, mitochondrial (Trypanosoma brucei brucei) (UniProt P86926). The experiment in a line: TbREL1 RNA ligase inhibitors, primary screen, biochemical, FRET fluorescence (AID 1117264).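 Also: 0% = plate median of test wells and 100% = NSC42067 control.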 Conditions: TbREL1 RNA ligation, at 9.66 µM, hits give high values.
Sequence of RNA-editing ligase 1, mitochondrial (Trypanosoma brucei brucei) (P86926 whole entry, looked up): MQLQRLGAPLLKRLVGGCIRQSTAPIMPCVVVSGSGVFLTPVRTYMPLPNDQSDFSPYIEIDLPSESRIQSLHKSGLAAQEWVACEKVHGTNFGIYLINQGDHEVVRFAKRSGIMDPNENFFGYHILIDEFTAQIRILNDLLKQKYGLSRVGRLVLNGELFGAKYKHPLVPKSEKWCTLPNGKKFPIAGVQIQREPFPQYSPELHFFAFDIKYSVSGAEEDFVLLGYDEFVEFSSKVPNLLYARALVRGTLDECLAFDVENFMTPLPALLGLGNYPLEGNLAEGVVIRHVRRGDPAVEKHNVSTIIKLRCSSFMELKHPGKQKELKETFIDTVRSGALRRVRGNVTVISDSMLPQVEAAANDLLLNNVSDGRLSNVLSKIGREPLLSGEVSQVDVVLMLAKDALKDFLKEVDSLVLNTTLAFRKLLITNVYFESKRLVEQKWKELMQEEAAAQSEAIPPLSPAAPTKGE
For the compound `Nn1c(SCC(=O)NC2CCCc3ccccc32)nnc1C1CC1` (centres undefined), the inhibition is 0.24%.
On to `COC(=O)C1=C(C)N(Cc2cccc(C(F)(F)F)c2)C(=NCc2cccc(C(F)(F)F)c2)NC1c1ccccc1C(F)(F)F` (centres undefined), for which the inhibition was 17.6% (active).
`CC1CCN(C(=O)COC(=O)c2cc(S(=O)(=O)N3CCOCC3)ccc2Cl)CC1`: the inhibition is -2.18%.
Under `CC(Oc1ccccc1)C(=O)Nc1c2c(nn1-c1ccccc1)CS(=O)C2` (centres undefined) stands 0.74%; under `COC(=O)c1c(C)c(C)nc(N)c1C#N`, -2.53%; under `CCOC(=O)N1CCN(C(=O)c2ccccc2N(Cc2ccccc2)S(=O)(=O)c2ccc(OC)cc2)CC1`, -1.48%.
`Cc1cc(=O)oc2cc(OCC(=O)Nc3nnc(C4CC4)s3)ccc12`: the inhibition was 4.82%.
Turning to `CSc1ccc(C=Nn2c(-c3ccc(F)cc3)n[nH]c2=S)cc1`, the inhibition was -3.89%.
Consider `COc1cccc(CNC(=O)CNS(=O)(=O)c2ccc3nc(C)sc3c2)c1OC`, for which the inhibition is -4.98%.
The result for `COC(=O)C1=C(C)N(Cc2ccccc2)C(=NCCCOC(C)C)N[C@H]1c1ccccc1` reads 8.47%; that for `Cc1c(Cl)cccc1NC(=O)NCCCN1CCCC1=O`, 5.26%; that for `O=C(NC1CCCCC1)C1CCCN(S(=O)(=O)c2ccc(Br)s2)C1` (centres undefined), 1.07%.
The result for `Cc1sc2ncn(CC(=O)NCCN(C)C)c(=O)c2c1S(=O)(=O)N1CCC(C)CC1` reads -1.59%; that for `Cn1c(=O)c2c(nc(NCc3ccccc3)n2CC(N)=O)n(C)c1=O`, -2.6%; that for `CCOc1ccc(-n2cnnn2)cc1S(=O)(=O)N1CCC(C)CC1C` (centres undefined), -0.48%.
As for `O=C(NN=Cc1ccc([N+](=O)[O-])cc1)C1CC1`, the inhibition is -3.07%.
The result for `Cc1ccc2c(CN3CCN(S(=O)(=O)c4ccccc4C(F)(F)F)CC3)cc(=O)oc2c1` reads 6.44%.
Under `O=C(CCNC(=O)Cn1ccc2ccccc2c1=O)NCCC1=CCCCC1` stands -2.59%; under `Cc1ccc(Cn2c(C)c(C(=O)NCc3ccccc3C(F)(F)F)sc2=O)cc1`, 0.6%; under `CCOc1ccc(NC(=O)CCCCCN2C(=O)[C@@H]3Cc4ccccc4CN3C2=O)cc1`, -0.69%.
As to `O=C(Nc1nc(-c2ccco2)c(-c2ccco2)s1)c1ccco1`, the inhibition was 51.5% (active).
Under `CCc1ccc(N(CC(=O)NCc2cccnc2)S(=O)(=O)c2ccccc2)cc1` stands -1.98%.
For `Cn1ccnc1SCC(=O)Nc1ccc2c(c1)OCCO2`, the inhibition is 2.46%.
With `O=C(Nn1cc(C(=O)N2CCN(c3ccccc3F)CC2)c2ccccc2c1=O)c1cnccn1`, the inhibition is 12.8% (active).
In the case of `CCOC(=O)N1CCN(Cc2nc(Cc3cccc(C(F)(F)F)c3)no2)CC1`, the inhibition is 1.05%.
The result for `O=[N+]([O-])c1ccc2c(c1)C(O)n1nc(-c3ccccc3)nc1S2` (centres undefined) reads 5.85%; that for `Cc1ccc(Nc2nc(N)nc(CN3CCN(Cc4ccccc4)CC3)n2)cc1Cl`, -4.51%; that for `COc1c(O)cc2oc(-c3ccc(O)c(O)c3)cc(=O)c2c1O`, 29.5% (active).
For `CCOc1ccc(NC(=O)CN(C)CC(=O)NC(C)c2ccccc2)cc1OCC` (centres undefined), the inhibition is 2.99%.
As for `O=C(CSc1nnc(COc2ccccc2)n1Cc1ccco1)c1ccc2ccccc2c1`, the inhibition was 2.5%.
With `O=C(Nc1cccc(F)c1)NC1CCCc2ccccc21` (centres undefined), the inhibition is 4.99%.
Consider `COC(=O)C1CN(CCc2ccccc2)CCS(=O)(=O)N1Cc1cccc(Cl)c1` (centres undefined), for which the inhibition was 1.04%.
Consider `O=C(Nc1cccc(F)c1)NC1CCCCCCC1`, for which the inhibition is 12% (active).
Regarding `COCc1c(N)c(C)nc(Cl)c1C#N`, the inhibition is 11.8% (active).
With `O=C(C1CCCN1S(=O)(=O)c1ccccc1)N1CCc2ccccc2C1` (centres undefined), the inhibition was 3.88%.
With `COc1cccc(NC(=O)CCNS(=O)(=O)c2ccc3c(c2)oc(=O)n3C)c1`, the inhibition was 3.31%.
Regarding `COc1ccc(-c2cc(-c3nnc(SCC(=O)Nc4cccc5ccccc45)n3N)[nH]n2)cc1`, the inhibition is -2.51%.
As for `COC(=O)C1=C(C)N(Cc2ccc(F)cc2)C(=S)NC1c1cccc(Cl)c1` (centres undefined), the inhibition was -6.48%.
Take `COc1ccccc1NC(=S)N1CCC(NC(=O)C23CC4CC(CC(C4)C2)C3)CC1`: the inhibition is -2.86%.
For the compound `CCC(C)NCC(=O)Nc1ccc([N+](=O)[O-])cc1C(=O)Nc1ccccc1F` (centres undefined), the inhibition was 1.57%.
Under `Cc1cc(C)cc(N(CC(=O)NC2CCCC2)C(=O)CCC(=O)Nc2cc(C)on2)c1` stands 0.2%; under `CN(CC(=O)Nc1c(Cl)cccc1Cl)C(=O)c1ccncc1`, -0.71%.
For the compound `O=C(c1ccc(CN2CCOCC2)cc1)N1CCN(c2ccccc2F)CC1`, the inhibition was -3.62%.
As for `C[C@H](NC(=O)c1ccccc1Cl)C(=O)OCC(=O)N1CCN(c2ccccc2)CC1`, the inhibition is -4.27%.
The result for `Cc1cccc(Nc2nnc(SCC(=O)c3c(N)n(C4CC4)c(=O)[nH]c3=O)s2)c1C` reads 1.72%; that for `CCc1ccc(CN2C(=O)c3ccccc3C2C(=O)NCC2CCCO2)cc1` (centres undefined), -0.89%; that for `Cc1c(CCC(=O)N[C@@H](CC(C)C)C(=O)O)c(=O)oc2c(C)c3oc4c(c3cc12)CCCC4`, 0.56%.
Take `COc1ccc(N2CCC(CNC(=S)Nc3c(C)cccc3C)C2)cc1` (centres undefined): the inhibition is -3.26%.
`Cc1cc(C)c(OCC(=O)N(Cc2cccs2)C2CCS(=O)(=O)C2)c(C)c1` (centres undefined): the inhibition was 2.35%.
As to `CN1CCN(/N=C2/C(=O)Nc3ccc([N+](=O)[O-])cc32)CC1`, the inhibition is 11.2% (active).
For the compound `O=S1(=O)CC(N2CCN(CCO)CC2)CN1Cc1cn(Cc2cccc(Cl)c2)nn1` (centres undefined), the inhibition is 0.87%.
The result for `COc1cccc(NC(=O)CN(C)C(=O)CSCc2nc3scc(-c4cccs4)c3c(=O)[nH]2)c1` reads -0.31%.
`COc1ccc(N2CCN(CCNS(=O)(=O)c3ccc([N+](=O)[O-])cc3)CC2)cc1`: the inhibition is -4.76%.
On to `C=CCn1c(=S)[nH]c2scc(-c3ccco3)c2c1=O`, for which the inhibition is 20.5% (active).
With `COC(=O)C1=C(C)N(Cc2cccc(C(F)(F)F)c2)C(=NCc2ccccc2)NC1c1ccc(Cl)cc1` (centres undefined), the inhibition is 10.5%.
With `CCOc1cc2[nH]c(=O)n(Cc3ccc(C(=O)NCCCN4CCCC4=O)cc3)c(=O)c2cc1OCC`, the inhibition is -3.44%.
The result for `CN(C)/C(=N\OC(=O)c1ccccc1)c1nonc1N` reads 0.81%; that for `O=C(Nc1ccccc1N1CCN(C(=O)c2ccccc2)CC1)c1ccco1`, -1.42%.
Consider `COc1ccc(OC)c(NC(=O)c2cccc(S(=O)(=O)N3CCN(C(C)=O)CC3)c2)c1`, for which the inhibition was -0.85%.
The result for `Cc1ccc(CN(Cc2cccnc2)C(=S)Nc2cccc(Cl)c2C)cc1` reads -3.35%; that for `CC[C@@H](C)[C@@H]1CN([C@@H](C)CN2CCC[C@H]2CN2C(N)=NC[C@H]2C(C)C)C(=N)N1CCc1ccc(Cl)c(Cl)c1`, 14% (active).
Under `O=C(OCC(=O)N1CCCC1)c1ccc(Cl)nc1` stands 4.11%; under `CC(C)CNC(=O)OCc1cn(Cc2ccc(F)cc2)nn1`, -1.2%.
Consider `Nc1ccc2nc3c(=O)[nH]c(=S)[nH]c3nc2c1`, for which the inhibition is 50.5% (active).
Consider `O=C(CSc1nc2sc3c(c2c(=O)n1-c1ccccc1)CCCC3)NN=Cc1ccc(OCc2ccccc2)cc1`, for which the inhibition is 0.03%.
Under `O=C(NCc1ccccc1)[C@@H]1CSC2c3ccccc3C(=O)N21` (some centres undefined) stands 18.5% (active).
Consider `O=C(COC(=O)CNS(=O)(=O)c1ccccc1)NC12CC3CC(CC(C3)C1)C2`, for which the inhibition was -1.46%.
Take `Cc1ccccc1N1CCN(C(=O)c2cccnc2)CC1`: the inhibition was -0.77%.
`Cc1cc(C)cc(NC(=O)NC2CCCCCCC2)c1`: the inhibition was 4.83%.
The result for `CCOC(=O)COc1cc(OCC(=O)OCC)c2c(=O)cc(-c3ccccc3)oc2c1` reads 2.07%; that for `O=C(Oc1cccc(NC2=NS(=O)(=O)c3ccccc32)c1)c1ccncc1`, 0.38%; that for `COc1cc(S(=O)(=O)N2CCN(C(=O)C3CC3)CC2)ccc1NC(C)=O`, 4.21%.
The result for `CSCCC(NC(=O)COc1ccccc1)C(=O)Nc1ccc(C)cc1` (centres undefined) reads -0.75%.
On to `O=C(CSc1nc(O)c(Cc2ccccc2)c(=O)[nH]1)Nc1nc2c(s1)CCCC2`, for which the inhibition was -3.09%.
Consider `CCn1c(=S)sc2c(=O)n(CC(=O)Nc3ccc(OC)cc3)c(C)nc21`, for which the inhibition is -1.47%.
`Cc1cccc(NC(=O)CN2CCN(CC(=O)NCC3(N4CCCCC4)CCCCC3)CC2)c1C`: the inhibition is -4.34%.
For the compound `COc1ccc([N+](=O)[O-])cc1N(CC(=O)Nc1ccccc1C(=O)N1CCOCC1)S(C)(=O)=O`, the inhibition is -1.27%.
As to `O=c1[nH]c(=O)c2nc3ccccc3nc2[nH]1`, the inhibition was -0.15%.
Turning to `O=C1NC[C@H](Cc2ccc(O)cc2)N(C[C@H]2CCCN2C[C@H](Cc2ccccc2)N2C[C@H](Cc3ccccc3)N(CCc3ccccc3)C(=O)C2=O)C1=O`, the inhibition is -1.45%.
Regarding `Cc1ccc(NC(=O)CN(C)C(=O)COC(=O)C(C)(C)Oc2ccc(Cl)cc2)cc1`, the inhibition was 1.09%.
Consider `COC(=O)C1=C(C)N(c2ccc(Br)cc2)C(=O)/C1=C\c1ccco1`, for which the inhibition was 4.92%.
As for `COC(=O)c1ccc2c(c1)S(=O)(=O)NC2C` (centres undefined), the inhibition is -0.32%.
Consider `COc1ccc(N2C(=O)c3ccccc3NC2c2ccc(OC)c(CN3CCOCC3)c2)cc1` (centres undefined), for which the inhibition was 0.23%.
As for `Nc1nonc1-n1nnc(C(=O)N/N=C/C2CCCCC2)c1-c1ccccc1`, the inhibition was 2.56%.
On to `CCOC(=O)C1CCN(CC(=O)Nc2ccc(OC)c(S(=O)(=O)N3CCCCC3)c2)CC1`, for which the inhibition is 2.37%.
The result for `O=C(N/N=C/c1cccc([N+](=O)[O-])c1)c1ccncc1` reads 7.99%; that for `Cc1ccc(NC(=O)C(C)Sc2nnc(C3CC3)n2C2CC2)cc1S(=O)(=O)N1CCOCC1` (centres undefined), 5.95%.
For the compound `O=C(Nc1ccc2nccnc2c1)c1ccco1`, the inhibition was -2.66%.
For `COc1ccc(NC(=O)CCN2C(=O)/C(=C/c3ccc4c(c3)OCO4)SC2=S)cc1`, the inhibition was -1.87%.
